The full list was thinned out, with hits kept by preference.
Dicer processing = blocks human Dicer maturation of pre-miR-21; z-score at 25 µM; Q9UPY3; AID 1347074; cat-ELCCA pre-miR-21 Dicer processing, chemiluminescence; hits give high values; 47,000 compounds, 6% hits; in the data active = z-score above about 3, passing the limit was not always enough;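 also: higher signal means more uncleaved substrate so more Dicer inhibition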
Of the large screens only hits and unclear results are named; the others gave an inactive call.

O=C(NCc1ccco1)c1cc2n(n1)C(C(F)(F)F)CC(c1ccc(Cl)cc1)N2 (stereo unspecified)	none
O=C(Nc1ccc(N2CCOCC2)cc1)c1cc2cc(Cl)ccc2[nH]1	Dicer processing 4
Cc1ccc(C2=CC(c3ccccc3Cl)n3nc(CCCO)nc3N2)cc1 (stereo unspecified)	none
CCOc1ccc2nc(NC3=NCN(CCc4ccccc4)CN3)nc(C)c2c1	none
CC1CCC2C(=O)N(c3ccc(C(C)(C)C)cc3)C(=O)C2C1 (stereo unspecified)	none
COc1ccc(-c2c(C)nn3c(-c4ccccc4)cc(C)nc23)cc1OC	none
CCOC(=O)C1C(c2ccc(OC)c(OC)c2)C(C(=O)OCC)C(O)(C(F)(F)F)NC1(O)C(F)(F)F (stereo unspecified)	none
Cn1c(=O)c2c3nc4ccc(F)cc4cc3c(=O)n(-c3ccccc3)c2n(C)c1=O	none
COc1c(C(=O)O)csc1Br	none
Cc1oc(S(=O)(=O)N2CCCCC2)cc1C(=O)Nc1ccccc1	none
COc1cccc(-c2nc3cc(N)ccc3o2)c1	none
CN(C)c1ccc(C2/C(=C(\O)c3ccc(F)cc3)C(=O)C(=O)N2Cc2cccnc2)cc1 (stereo unspecified)	none
CSc1nn(-c2ccccc2)cc1/C(N)=N/OC(=O)Nc1ccccc1	none
CC(=O)c1ccc(SC(C)C)c([N+](=O)[O-])c1	none
C=CCN1C(=O)C2(/C(=C(/O)c3ccc(OC)cc3)C(=O)C(=O)N2CCOC)c2ccccc21 (stereo unspecified)	none
CC(C)(C)C(=O)O/N=C(\N)Cc1cccc2ccccc12	none
CC1CN(Cc2c(O)ccc3c2oc(=O)c2ccccc23)CC(C)O1 (stereo unspecified)	Dicer processing 3.1
CCOC(=O)c1sc(NC(=O)C2CCCO2)c(C(=O)OCC)c1C (stereo unspecified)	none
Cc1ccccc1CN1C(=O)C(O)(CC(=O)c2cccs2)c2cc(Cl)ccc21 (stereo unspecified)	Dicer processing 5.3
Cn1nc(C(F)(F)F)cc1OC(=O)c1ccccc1Cl	none
Nc1nc(Nc2ccccc2)nc(NCc2ccccc2)c1[N+](=O)[O-]	none
O=C(Cc1ccccc1)c1ccc(-c2ccccc2)cc1	none
Cc1cc(Cc2ccc(N)c(C)c2)ccc1N	none
CCc1ccc2c(c1)c1nc(C)sc1n2C	none
CCOC(=O)c1nc(-c2ccccc2)sc1-c1ccn[nH]1	none
CCCC(=O)c1cc2cc(Br)cc(Br)c2oc1=O	none
CC1=C(C(=O)OC(C)C)C(c2sccc2C)n2c(nc3ccccc32)N1 (stereo unspecified)	Dicer processing 3.5
CC1CCCCN1C(=O)c1nn2c(c1Br)NC(c1cccs1)CC2C(F)(F)F (stereo unspecified)	none
c1nc(N2CCCC2)c2c3c(sc2n1)CCCC3	none
O=S(=O)(c1ccc(F)cc1)N1CCN(Cc2ccc3c(c2)OCO3)CC1	Dicer processing 3.2
CCOC(=O)c1c(N=Cc2ccccc2Cl)n[nH]c1C	none
O=C(O)CC(Sc1nc2sc3c(c2c(=O)[nH]1)CCCC3)C(=O)O (stereo unspecified)	none
FC(F)(F)c1ccc(-c2nnc(-c3ccc4nccnc4c3)o2)cc1	none
Cc1nn(C)c(Oc2ccc(F)cc2)c1[N+](=O)[O-]	none
CCCCCCSc1nnc(/N=C/NO)s1	none
CCOC(=O)C1=C(C)NC2=C(C(=O)CC(C)(C)C2)C1c1ccccc1OCC (stereo unspecified)	none
Cc1cc(C(=O)Nc2ccc(F)cc2)c(C)o1	none
Cc1ccccc1NC(=O)N(Cc1ccco1)C(=O)CC#N	none
CCC(=O)c1cc2c(cc1N)OCCO2	none
Cc1ccc(C(=O)/C=C/Nc2ccc(Cl)cc2Cl)cc1	none
CN(NC(=O)NC(=O)c1c(Cl)cccc1Cl)c1ccc(Cl)cc1[N+](=O)[O-]	none
CCCNC(=O)c1nn2c(C(F)(F)F)cc(-c3cccs3)nc2c1Cl	none
CSc1nc2ccccc2n1CCOc1ccc(Cl)cc1	none
Cc1ccccc1OC1C(=O)N(C2CCCC2)C1c1ccc2c(c1)OCO2 (stereo unspecified)	none
CC1CC(C)CN(c2ccc(S(N)(=O)=O)cc2[N+](=O)[O-])C1 (stereo unspecified)	none
COC(=O)c1sccc1Oc1cc(C(F)(F)F)nc2c(C(=O)OC)scc12	none
C[C@H](NS(=O)(=O)c1ccc(F)cc1)C(=O)O	Dicer processing 5.26
Brc1ccc2c(c1)CN(Cc1ccccc1)CO2	Dicer processing 4.5
COCCCN1C(=O)C(=O)/C(=C(\O)c2ccc(Cl)cc2)C12C(=O)N(C)c1ccccc12 (stereo unspecified)	none
Brc1ccc2c(c1)CN(C1CCCCC1)CO2	none
CC(C)C(=O)NCCNC(=O)c1nonc1N	none
COc1ccc(C(=O)Oc2ccc3c(=O)c(Oc4ccccc4Br)coc3c2)cc1	none
Cn1nc(C(C)(C)C)cc1NC(=O)Nc1ccc(OCc2ccccc2)cc1	Dicer processing 4.3
Cc1csc2c(=O)n(CCO)c(=O)[nH]c12	Dicer processing 4.6
N#Cc1nc(COc2ccc(F)cc2)oc1NCc1cccnc1	none
COC(=O)C1=C(C)NC2=C(C(=O)CC(c3ccccc3)C2)C1c1ccc(Br)cc1 (stereo unspecified)	none
Cc1cc(=O)[nH]c(SCC(=O)N(c2ccccc2)c2ccccc2)n1	none
Cn1cnnc1SCC(=O)Nc1ccc(F)cc1F	Dicer processing 4.7
CCOCCOC(=O)C1=C(C)NC2=C(C(=O)CCC2)C1c1cc(Br)c(O)c(OC)c1 (stereo unspecified)	none
FC(F)(F)c1cnc(NCCNc2cnc3ccccc3n2)c(Cl)c1	none
N#CCCOCC1CCN(Cc2ccccc2)CC1	none
COc1ccc(NC(=O)c2cc3n(n2)C(C(F)(F)F)CC(c2ccco2)N3)cc1OC (stereo unspecified)	none
